Reference: PubChem BioAssay (Tox21)
Where “and” joins values, the source holds several entries; their conditions need not be identical. Equal values may be shown once. Results filed as inconclusive are left out. Where a call stands in place of a potency, no number is given. Some compounds were tested as several samples or in several runs, with calls that do not always agree. Calls of active or inactive are those of the source. Calls follow the shape of the dose curve; as a rule, active = well fitted curve in the direction sought with a large enough effect in the repeat runs; inconclusive = weak or mixed curves; inactive = no such curve, though single readings can be large; an effect the other way counts as inactive or inconclusive.

Key:
[1] = qHTS RealTime-Glo MT Cell Viability Assay in HepG2 cells - 40 hour (AID 1224870); also: nearly all actives have a fitted effect of over 50% in size; also: potency is read from the fitted curve at half-maximal effect
Summary of the method: (§1)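 HepG2 cells mixed with RealTime-Glo MT reagents (NanoLuc plus cell-permeant prosubstrate) were seeded at 600 cells/well, incubated 5 h at 37 C/5% CO2, then pinned with compounds in DMSO; nonlytic luminescence tracked viability during 40 h treatment.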

[2] = qHTS RealTime-Glo MT Cell Viability Assay in HEK293 cells - 16 hour (AID 1224872); also: nearly all actives have a fitted effect of over 50% in size; also: potency is read from the fitted curve at half-maximal effect
Summary of the method: (§2)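 Tox21 10K qHTS, HEK293, 600 cells/well, RealTime-Glo reagent co-dispensed with cells; 5 h preincubation, compound by pintool, 37 C, luminescence at 0–40 h.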

[3] = qHTS RealTime-Glo MT Cell Viability Assay in HepG2 cells - 8 hour (AID 1224873); also: nearly all actives have a fitted effect of over 55% in size; also: potency is read from the fitted curve at half-maximal effect
Summary of the method: as §1

[4] = qHTS RealTime-Glo MT Cell Viability Assay in HEK293 cells - 40 hour (AID 1224874); conditions: RealTime-Glo luminescence; max response: stronger effect = lower value; also: nearly all actives have a fitted effect of over 50% in size; also: potency is read from the fitted curve at half-maximal effect
Summary of the method: (§3)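 Luminescence readout at each listed time point; HEK293, 600 cells/well, RealTime-Glo MT reagent added with cells; compounds pinned (23 nL in DMSO) after 5 h at 37 C; continuous culture at 37 C.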

[5] = A CellTox Green Cytotoxicity Assay to monitor cytotoxicity in HEK293 cells - 24 hour (AID 1224875); also: nearly all actives have a fitted effect of over 45% in size; also: potency is read from the fitted curve at half-maximal effect
Summary of the method: (§4)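 Read-out: fluorescence of a cell-impermeant cyanine dye staining DNA of dead cells, proportional to cytotoxicity. HEK293, 600 cells/well with reagent, compound (23 nL DMSO) added after 5 h; reads at 0, 8, 16, 24, 32, 40 h.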

[6] = A CellTox Green Cytotoxicity Assay to monitor cytotoxicity in HepG2 cells - 16 hour (AID 1224876); also: nearly all actives have a fitted effect of over 45% in size; also: potency is read from the fitted curve at half-maximal effect
Summary of the method: (§5)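 HepG2, 600 cells/well premixed w/ CellTox Green; 5 h settle, 37 C/5% CO2; pintool cpd add (DMSO); 37 C, 40 h; fluorescence read at 0, 8, 16, 24, 32, 40 h.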

[7] = qHTS RealTime-Glo MT Cell Viability Assay in HepG2 cells - 32 hour (AID 1224877); also: nearly all actives have a fitted effect of over 55% in size; also: potency is read from the fitted curve at half-maximal effect
Summary of the method: (§6)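 Cells + NanoLuc/prosubstrate dispensed (600 cells/well) → 5 h at 37 C/5% CO2 → compounds in DMSO transferred → 40 h incubation at 37 C, luminescence read at 0, 8, 16, 24, 32, 40 h.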

[8] = A CellTox Green Cytotoxicity Assay to monitor cytotoxicity in HepG2 cells - 24 hour (AID 1224878); also: nearly all actives have a fitted effect of over 45% in size; also: potency is read from the fitted curve at half-maximal effect
Summary of the method: as §5

[9] = A CellTox Green Cytotoxicity Assay to monitor cytotoxicity in HepG2 cells - 40 hour (AID 1224879); also: nearly all actives have a fitted effect of over 40% in size; also: potency is read from the fitted curve at half-maximal effect
Summary of the method: as §5

[10] = qHTS RealTime-Glo MT Cell Viability Assay in HEK293 cells - 0 hour (AID 1224880); also: top concentration of the series differs between compounds; nearly all actives have a fitted effect of over 45% in size
Summary of the method: as §3

[11] = A CellTox Green Cytotoxicity Assay to monitor cytotoxicity in HEK293 cells - 32 hour (AID 1224881); also: nearly all actives have a fitted effect of over 40% in size; also: potency is read from the fitted curve at half-maximal effect
Summary of the method: as §4

[12] = A CellTox Green Cytotoxicity Assay to monitor cytotoxicity in HepG2 cells - 0 hour (AID 1224882); also: nearly all actives have a fitted effect of over 35% in size; also: potency is read from the fitted curve at half-maximal effect
Summary of the method: as §5

[13] = A CellTox Green Cytotoxicity Assay to monitor cytotoxicity in HepG2 cells - 32 hour (AID 1224883); also: nearly all actives have a fitted effect of over 50% in size; also: potency is read from the fitted curve at half-maximal effect
Summary of the method: as §5

[14] = A CellTox Green Cytotoxicity Assay to monitor cytotoxicity in HEK293 cells - 8 hour (AID 1224884); also: nearly all actives have a fitted effect of over 35% in size; also: potency is read from the fitted curve at half-maximal effect
Summary of the method: as §4

[15] = qHTS RealTime-Glo MT Cell Viability Assay in HepG2 cells - 16 hour (AID 1224885); also: nearly all actives have a fitted effect of over 50% in size
Summary of the method: as §6

[16] = qHTS RealTime-Glo MT Cell Viability Assay in HEK293 cells - 24 hour (AID 1224886); also: nearly all actives have a fitted effect of over 50% in size; also: potency is read from the fitted curve at half-maximal effect
Summary of the method: as §2

[17] = qHTS RealTime-Glo MT Cell Viability Assay in HEK293 cells - 8 hour (AID 1224887); also: nearly all actives have a fitted effect of over 50% in size; also: potency is read from the fitted curve at half-maximal effect
Summary of the method: as §3

[18] = A CellTox Green Cytotoxicity Assay to monitor cytotoxicity in HEK293 cells - 16 hour (AID 1224888); also: nearly all actives have a fitted effect of over 35% in size
Summary of the method: as §4

[19] = qHTS RealTime-Glo MT Cell Viability Assay in HepG2 cells - 0 hour (AID 1224889); also: nearly all actives have a fitted effect of over 50% in size; also: potency is read from the fitted curve at half-maximal effect
Summary of the method: as §6

| SMILES | Potency [1] | Potency [2] | Potency [3] | max response [4] | Potency [5] | Potency [6] | Potency [7] | Potency [8] | Potency [9] | Potency [10] | Potency [11] | Potency [12] | Potency [13] | Potency [14] | Potency [15] | Potency [16] | Potency [17] | Potency [18] | Potency [19] | Potency [4] |
| --- | --- | --- | --- | --- | --- | --- | --- | --- | --- | --- | --- | --- | --- | --- | --- | --- | --- | --- | --- | --- |
| C=C(C)C(=O)OCC1CO1 (stereo not drawn) | inactive | inactive | inactive | 9.74% (inactive) and -15.3% (inactive) | inactive | inactive | inactive | inactive | inactive | inactive | inactive | inactive | inactive | inactive | inactive | inactive | inactive | inactive | inactive | – |
| CCCCCCCCOC(=O)c1ccccc1C(=O)OCCCCCCCC | inactive | inactive | inactive | 2.33% (inactive) and -2.33% (inactive) | inactive | inactive | inactive | inactive | inactive | inactive | inactive | inactive | inactive | inactive | inactive | inactive | inactive | inactive | inactive | – |
| c1ccc(P(c2ccccc2)c2ccccc2)cc1 | inactive | inactive | inactive | -31.4% (inactive) | inactive | inactive | inactive | inactive | inactive | inactive | inactive | inactive | inactive | inactive | – | inactive | inactive | inactive | inactive | – |
| C=CCc1ccc(OC)cc1 | inactive | inactive | inactive | -1.64% (inactive) and 2.11% (inactive) | inactive | inactive | inactive | inactive | inactive | inactive | inactive | inactive | inactive | inactive | inactive | inactive | inactive | inactive | inactive | – |
| c1ccc(N=Nc2ccccc2)cc1 | inactive | inactive | inactive | -14.7% (inactive) and -11.3% (inactive) | inactive | inactive | inactive | inactive | inactive | inactive | – | inactive | inactive | inactive | inactive | inactive | inactive | inactive | inactive | – |
| O=Cc1ccco1 | inactive | inactive | inactive | -0.5% (inactive) | – | inactive | inactive | inactive | inactive | inactive | 23.7 µM (active) | inactive | inactive | 42.2 µM (active) and inactive | – | inactive | inactive | – | inactive | – |
| CN(C)C(=O)Nc1ccc(Cl)cc1 | inactive | inactive | inactive | -3.64% (inactive) and -10.5% (inactive) | inactive | inactive | inactive | inactive | inactive | inactive | inactive | inactive | inactive | inactive | inactive | inactive | inactive | inactive | inactive | – |
| O=[N+]([O-])c1c(Cl)c(Cl)c(Cl)c(Cl)c1Cl | inactive | inactive | inactive | 2.95% (inactive) and 16.6% (inactive) | inactive | inactive | inactive | inactive | inactive | inactive | 21.8 µM (active) and inactive | inactive | inactive | inactive | – | inactive | inactive | inactive | inactive | – |
| CCC(=O)O[C@H]1CC[C@H]2[C@@H]3CCC4=CC(=O)CC[C@]4(C)[C@H]3CC[C@]12C | inactive | 21.9 µM (active) and 23.9 µM (active) | inactive | – | 19.5 µM (active) and 5.35 µM (active) | 38.9 µM (active) | inactive | 43.6 µM (active) | 49 µM (active) and inactive | – | 19.5 µM (active) and 19 µM (active) | inactive | 43.6 µM (active) | 34.7 µM (active) and inactive | inactive | 21.9 µM (active) and 23.9 µM (active) | 38.9 µM (active) | – | 7.76 µM (active) | 19.5 µM (active) and 23.9 µM (active) |
| Oc1cc(Cl)ccc1Oc1ccc(Cl)cc1Cl | 44.7 µM (active) | 22.4 µM (active) and 23.9 µM (active) | 22.4 µM (active) and 23.9 µM (active) | – | 22.4 µM (active) | 44.7 µM (active) and 19 µM (active) | 25.1 µM (active) | 22.4 µM (active) and 21.3 µM (active) | 25.1 µM (active) and 23.9 µM (active) | inactive | 22.4 µM (active) | 50.1 µM (active) and inactive | 43 µM (active) and 23.9 µM (active) | 50.1 µM (active) and inactive | – | 22.4 µM (active) and 23.9 µM (active) | 35.5 µM (active) and 23.9 µM (active) | – | inactive | 34.1 µM (active) |
| Cc1ccc(OP(=O)(Oc2ccc(C)cc2)Oc2ccc(C)cc2)cc1 | inactive | inactive | inactive | -19.7% (inactive) | inactive | inactive | inactive | inactive | 4.36 µM (active) and inactive | inactive | inactive | inactive | 4.89 µM (active) and inactive | inactive | – | inactive | inactive | inactive | inactive | – |
